# Test results: PubChem BioAssay (EPA / NIEHS)
# Activity calls are given as the source filed them. How the source made its calls: active means hit-call score of the fitted dose curve at least 0.9, where 1 is the maximum; inactive means score below 0.9.
# How the values were obtained:
# Details in all cases: mRNA level, 48 h; actives raise or lower the signal
# [1] = read-out: ABC Transporter (ABCC2), ABCC2 (gene 1244); test: LTEA_HepaRG_ABCC2: Life Technologies and Expression Analysis (LTEA) Assay for ABC Transporter (ABCC2) using HepaRG (AID 2283464)
# Summary of the method: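 qRT-PCR (TaqMan, Fluidigm array) read-out of ABCC2 mRNA, normalized to three housekeeping genes. Differentiated HepaRG cells were treated 48 h in serum-free induction medium with 8-point half-log series from 100 uM in 0.5% DMSO; curves fitted bidirectionally relative to DMSO.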
# [2] = read-out: Broad substrate specificity ATP-binding cassette transporter ABCG2 (Homo sapiens) (UniProt Q9UNQ0); test: LTEA_HepaRG_ABCG2: Life Technologies and Expression Analysis (LTEA) Assay for ABC Transporter (ABCG2) using HepaRG (AID 2283465)
# Summary of the method: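 Read-out is ABCG2 mRNA induction or loss quantified by qRT-PCR after 48 h chemical treatment of human HepaRG cells, normalized to three housekeeping genes. Concentrations reached 100 uM top in half-log steps; fitting was bidirectional against 0.5% DMSO.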
# [3] = read-out: ATP-citrate lyase (ACLY), ACLY (gene 47); test: LTEA_HepaRG_ACLY: Life Technologies and Expression Analysis (LTEA) Assay for ATP-citrate lyase (ACLY) using HepaRG (AID 2283466)
# Summary of the method: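 HepaRG, 48 h exposure, 8-pt half-log dilutions (top 100 uM), 0.5% DMSO. Readout: ACLY mRNA, TaqMan qRT-PCR, housekeeping-normalized (ACTB/GAPDH/POLR2A). Bidirectional curve fit vs DMSO.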
# [4] = read-out: Peroxisomal acyl-coenzyme A oxidase 1 (ACOX1) gene, ACOX1 (gene 51); test: LTEA_HepaRG_ACOX1: Life Technologies and Expression Analysis (LTEA) Assay for Peroxisomal acyl-coenzyme A oxidase 1 (ACOX1) gene using HepaRG (AID 2283467)
# Summary of the method: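 Measured by qRT-PCR against three housekeeping genes: ACOX1 transcript change in human HepaRG cells after 48 h dosing. Concentrations ran up to 100 uM in half-log steps. Curves were fitted bidirectionally relative to 0.5% DMSO.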
# [5] = read-out: Alkaline Phosphatase, Placental (ALPP) gene, ALPP (gene 250); test: LTEA_HepaRG_ALPP: Life Technologies and Expression Analysis (LTEA) Assay for Alkaline Phosphatase, Placental (ALPP) gene using HepaRG (AID 2283468)
# Summary of the method: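 qRT-PCR readout of ALPP mRNA (Fluidigm TaqMan), normalized to ACTB/GAPDH/POLR2A, after 48 h chemical exposure of HepaRG cells; 8-point half-log series, top 100 uM, 0.5% DMSO vehicle. Bidirectional curve fit versus DMSO baseline.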
# [6] = read-out: Bcl-2 (BAD) gene, BAD (gene 572); test: LTEA_HepaRG_BAD: Life Technologies and Expression Analysis (LTEA) Assay for Bcl-2 (BAD) gene using HepaRG (AID 2283469)
# Summary of the method: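 BAD transcript change, measured by qRT-PCR against three housekeeping genes and fitted in both directions relative to 0.5% DMSO, after 48 h chemical treatment of human HepaRG liver cells at concentrations up to 100 uM.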
# [7] = read-out: Bcl-2 (BAX) gene, BAX (gene 581); test: LTEA_HepaRG_BAX: Life Technologies and Expression Analysis (LTEA) Assay for Bcl-2 (BAX) gene using HepaRG (AID 2283470)
# Summary of the method: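 Differentiated human HepaRG cells, plated 48 h then switched to serum-free induction medium, were exposed 48 h to 8 half-log concentrations up to 100 uM in 0.5% DMSO; BAX mRNA measured by qRT-PCR, normalized to ACTB, GAPDH, POLR2A.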
# [8] = read-out: adenosine kinase (ADK) gene, ADK (gene 132); test: LTEA_HepaRG_ADK: Life Technologies and Expression Analysis (LTEA) Assay for adenosine kinase (ADK) gene using HepaRG (AID 2283471)
# Summary of the method: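 Read-out is ADK transcript level measured by qRT-PCR and normalised to three housekeeping genes. Cells are human HepaRG, dosed for 48 h at up to 100 uM in 0.5% DMSO. Gain or loss of signal is fitted against DMSO controls.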
# [9] = read-out: Alpha-fetoprotein (AFP) gene, AFP (gene 174); test: LTEA_HepaRG_AFP: Life Technologies and Expression Analysis (LTEA) Assay for Alpha-fetoprotein (AFP) gene using HepaRG (AID 2283472)
# Summary of the method: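 Human HepaRG cells plated 48 h, then switched to serum-free induction medium and exposed in duplicate for 48 h to 8-point half-log series from 100 uM in 0.5% DMSO. AFP mRNA by qRT-PCR, normalized to ACTB, GAPDH, POLR2A; bidirectional fit versus DMSO.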
# [10] = read-out: BCL2L11 (gene 10018); test: LTEA_HepaRG_BCL2L11: Life Technologies and Expression Analysis (LTEA) Assay for Bcl-2 (BCL2L11) gene using HepaRG (AID 2283473)
# Summary of the method: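 HepaRG, 48 h exposure, 8-pt half-log series from 100 uM in 0.5% DMSO, duplicates; qRT-PCR (Fluidigm TaqMan) for BCL2L11, housekeeping-normalized; bidirectional curve fit relative to DMSO baseline.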
# [11] = read-out: Apolipoprotein A-V (APOA5) gene, APOA5 (gene 116519); test: LTEA_HepaRG_APOA5: Life Technologies and Expression Analysis (LTEA) Assay for Apolipoprotein A-V (APOA5) gene using HepaRG (AID 2283474)
# Summary of the method: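 HepaRG, 48 h chemical exposure in serum-free induction medium, 8-pt half-log series (top 100 uM), 0.5% DMSO vehicle, duplicates. Readout: APOA5 mRNA by qRT-PCR, housekeeping-normalized; bidirectional fit vs DMSO baseline.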
# [12] = read-out: Bcl-2 (BID) gene, BID (gene 637); test: LTEA_HepaRG_BID: Life Technologies and Expression Analysis (LTEA) Assay for Bcl-2 (BID) gene using HepaRG (AID 2283476)
# Summary of the method: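 Differentiated HepaRG cells in serum-free induction medium were exposed in duplicate for 48 h to eight half-log concentrations up to 100 uM in 0.5% DMSO. BID mRNA was quantified by qRT-PCR, normalized to ACTB, GAPDH and POLR2A.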
# [13] = read-out: Caspase-3 (Homo sapiens) (UniProt P42574); test: LTEA_HepaRG_CASP3: Life Technologies and Expression Analysis (LTEA) Assay for cysteine-aspartic acid protease (CASP3) using HepaRG (AID 2283477)
# Summary of the method: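 HepaRG, 48 h exposure, 8 conc. (top 100 uM, half-log steps, duplicate), 0.5% DMSO vehicle; qRT-PCR of CASP3 transcript, housekeeping-normalised (ACTB/GAPDH/POLR2A); bidirectional curve fit vs DMSO baseline.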
# [14] = read-out: Cytochrome P450 (CYP24A1), CYP24A1 (gene 1591); test: LTEA_HepaRG_CYP24A1: Life Technologies and Expression Analysis (LTEA) Assay for Cytochrome P450 (CYP24A1) using HepaRG (AID 2283478)
# Summary of the method: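 qRT-PCR read-out: CYP24A1 transcript levels normalized to three housekeeping genes, bidirectional curve fits against 0.5% DMSO baseline. Human HepaRG cells treated 48 h with chemicals at eight concentrations from 100 uM in half-log steps.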
# [15] = read-out: Cytochrome P450 (CYP1A2), CYP1A2 (gene 1544); test: LTEA_HepaRG_CYP1A2: Life Technologies and Expression Analysis (LTEA) Assay for Cytochrome P450 (CYP1A2) using HepaRG (AID 2283479)
# Summary of the method: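 HepaRG, 48 h exposure, top 100 uM, half-log 8-pt, 0.5% DMSO vehicle, duplicates. Readout: TaqMan qRT-PCR of CYP1A2 mRNA, housekeeping-normalized (ACTB/GAPDH/POLR2A). Gain/loss fit relative to DMSO baseline.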
# [16] = read-out: cysteine-aspartic acid protease (CASP8), CASP8 (gene 841); test: LTEA_HepaRG_CASP8: Life Technologies and Expression Analysis (LTEA) Assay for cysteine-aspartic acid protease (CASP8) using HepaRG (AID 2283480)
# Summary of the method: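 HepaRG, 48 h exposure, duplicate wells; 8 conc, half-log from 100 uM, 0.5% DMSO. Serum-free induction medium. CASP8 mRNA by TaqMan qRT-PCR, norm. ACTB/GAPDH/POLR2A; gain/loss fitted vs DMSO.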
# [17] = read-out: Cytochrome P450 (CYP2B6), CYP2B6 (gene 1555); test: LTEA_HepaRG_CYP2B6: Life Technologies and Expression Analysis (LTEA) Assay for Cytochrome P450 (CYP2B6) using HepaRG (AID 2283481)
# Summary of the method: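 Read-out is CYP2B6 mRNA by TaqMan qRT-PCR, normalized to three housekeeping genes and fitted bidirectionally against 0.5% DMSO baseline. Human HepaRG cells received test chemicals for 48 h, top concentration 100 uM, half-log dilutions.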
# [18] = read-out: CYP2C8 (gene 1558); test: LTEA_HepaRG_CYP2C8: Life Technologies and Expression Analysis (LTEA) Assay for CYP2C8 using HepaRG (AID 2283483)
# Summary of the method: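 CYP2C8 mRNA induction or loss, by qRT-PCR normalized to ACTB/GAPDH/POLR2A, is read in HepaRG cells after 48 h treatment. Concentrations run from 100 uM down in half-log dilutions, with 0.5% DMSO as vehicle and baseline.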
# [19] = read-out: Apoptosis regulator Bcl-2 (Homo sapiens) (UniProt P10415); test: LTEA_HepaRG_BCL2: Life Technologies and Expression Analysis (LTEA) Assay for Bcl-2 gene using HepaRG (AID 2283475)
# Summary of the method: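 Differentiated HepaRG cells in serum-free induction medium were exposed for 48 h to eight half-log concentrations up to 100 uM in 0.5% DMSO, in duplicate. BCL2 mRNA was quantified by TaqMan qRT-PCR normalised to ACTB, GAPDH and POLR2A, with bidirectional fitting versus DMSO.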
# [20] = read-out: Cytochrome P450 2C19 (Homo sapiens) (UniProt P33261); test: LTEA_HepaRG_CYP2C19: Life Technologies and Expression Analysis (LTEA) Assay for CYP2C19 using HepaRG (AID 2283482)
# Summary of the method: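 HepaRG, 48 h chemical exposure, 8-pt half-log series from 100 uM in 0.5% DMSO, duplicates. Readout: CYP2C19 mRNA by TaqMan qRT-PCR, housekeeping-normalized. Bidirectional fit vs DMSO baseline; phenobarbital 1mM as induction control.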
# Chain of Broad substrate specificity ATP-binding cassette transporter ABCG2 (Homo sapiens) (Q9UNQ0 whole entry, looked up): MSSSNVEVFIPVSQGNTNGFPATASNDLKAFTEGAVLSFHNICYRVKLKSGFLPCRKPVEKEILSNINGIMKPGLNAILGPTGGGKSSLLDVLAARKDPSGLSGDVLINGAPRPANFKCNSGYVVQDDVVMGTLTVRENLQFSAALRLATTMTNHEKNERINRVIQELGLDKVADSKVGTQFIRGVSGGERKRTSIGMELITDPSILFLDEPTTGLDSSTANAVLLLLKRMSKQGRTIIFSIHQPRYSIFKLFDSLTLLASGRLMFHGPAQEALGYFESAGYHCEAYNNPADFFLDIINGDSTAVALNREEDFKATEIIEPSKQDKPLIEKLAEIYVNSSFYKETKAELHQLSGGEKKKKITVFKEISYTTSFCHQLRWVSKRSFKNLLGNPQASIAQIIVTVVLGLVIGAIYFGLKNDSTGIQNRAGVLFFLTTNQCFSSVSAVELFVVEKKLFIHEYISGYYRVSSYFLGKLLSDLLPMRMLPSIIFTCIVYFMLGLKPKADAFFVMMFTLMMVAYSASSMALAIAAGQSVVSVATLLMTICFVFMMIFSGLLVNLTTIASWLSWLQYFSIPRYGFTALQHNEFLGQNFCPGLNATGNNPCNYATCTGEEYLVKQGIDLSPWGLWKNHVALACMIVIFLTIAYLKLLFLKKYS
# Chain of Caspase-3 (Homo sapiens) (P42574 whole entry, looked up): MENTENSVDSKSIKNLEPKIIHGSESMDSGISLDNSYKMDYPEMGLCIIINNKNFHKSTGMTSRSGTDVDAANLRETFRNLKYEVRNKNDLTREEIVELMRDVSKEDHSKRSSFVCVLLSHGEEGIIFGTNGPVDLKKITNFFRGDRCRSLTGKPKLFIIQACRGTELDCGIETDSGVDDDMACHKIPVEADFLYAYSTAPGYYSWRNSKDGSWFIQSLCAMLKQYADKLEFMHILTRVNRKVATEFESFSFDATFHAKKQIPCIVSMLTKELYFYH
# Chain of Apoptosis regulator Bcl-2 (Homo sapiens) (P10415 whole entry, looked up): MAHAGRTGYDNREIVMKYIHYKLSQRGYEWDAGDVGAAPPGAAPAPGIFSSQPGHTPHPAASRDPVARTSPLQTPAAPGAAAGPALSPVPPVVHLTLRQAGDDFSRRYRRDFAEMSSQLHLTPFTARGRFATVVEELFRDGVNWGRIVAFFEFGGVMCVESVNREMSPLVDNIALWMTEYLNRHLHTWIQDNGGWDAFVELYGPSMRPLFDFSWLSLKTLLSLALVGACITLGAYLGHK
# Chain of Cytochrome P450 2C19 (Homo sapiens) (P33261 whole entry, looked up): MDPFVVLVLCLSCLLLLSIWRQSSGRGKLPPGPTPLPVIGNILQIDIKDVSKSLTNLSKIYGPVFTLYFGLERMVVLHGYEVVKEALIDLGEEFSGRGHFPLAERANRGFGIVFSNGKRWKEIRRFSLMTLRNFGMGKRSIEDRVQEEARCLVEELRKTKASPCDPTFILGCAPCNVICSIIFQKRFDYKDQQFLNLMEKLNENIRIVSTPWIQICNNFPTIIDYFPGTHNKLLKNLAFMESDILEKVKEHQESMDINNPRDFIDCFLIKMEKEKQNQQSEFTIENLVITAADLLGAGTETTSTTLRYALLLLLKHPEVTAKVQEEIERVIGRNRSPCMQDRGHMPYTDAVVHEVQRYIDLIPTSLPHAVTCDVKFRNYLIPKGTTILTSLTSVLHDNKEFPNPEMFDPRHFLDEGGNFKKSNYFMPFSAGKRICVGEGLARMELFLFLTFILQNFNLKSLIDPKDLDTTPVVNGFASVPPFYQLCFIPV
smiles,measurement,setting,value
CC(C)c1nnc2ccc(-c3ocnc3-c3cc(F)ccc3F)cn12,outcome,[1],inactive
same,AC50,[2],0.384 µM (active)
same,outcome,[3],inactive
same,outcome,[4],inactive
same,AC50,[5],39.6 µM (active)
same,outcome,[6],inactive
same,outcome,[7],inactive
same,outcome,[8],inactive
same,AC50,[9],50 µM (active)
same,outcome,[10],inactive
same,AC50,[11],56.3 µM (active)
same,outcome,[12],inactive
same,outcome,[13],inactive
same,outcome,[14],inactive
same,outcome,[15],inactive
same,outcome,[16],inactive
same,AC50,[17],0.619 µM (active)
same,AC50,[18],82.6 µM (active)
O=C(NO)C1(NS(=O)(=O)c2ccc(Oc3ccc(F)cc3)cc2)CCOCC1,outcome,[1],inactive
same,outcome,[2],inactive
same,outcome,[4],inactive
same,AC50,[5],60.9 µM (active)
same,outcome,[6],inactive
same,outcome,[7],inactive
same,outcome,[8],inactive
same,AC50,[9],70.2 µM (active)
same,outcome,[10],inactive
same,outcome,[11],inactive
same,outcome,[19],inactive
same,outcome,[12],inactive
same,AC50,[13],50 µM (active)
same,outcome,[14],inactive
same,outcome,[15],inactive
same,outcome,[16],inactive
same,AC50,[17],11.8 µM (active)
same,AC50,[20],12.8 µM (active)
same,AC50,[18],90.7 µM (active)
Cc1nc(-c2ccccn2)ncc1C(=O)Nn1cc(C)c2cc(F)ccc21,AC50,[1],12.2 µM (active)
same,outcome,[2],inactive
same,outcome,[3],inactive
same,outcome,[4],inactive
same,AC50,[5],82.3 µM (active)
same,outcome,[6],inactive
same,outcome,[7],inactive
same,outcome,[8],inactive
same,AC50,[9],50 µM (active)
same,outcome,[10],inactive
same,AC50,[11],80.6 µM (active)
same,outcome,[12],inactive
same,outcome,[13],inactive
same,outcome,[14],inactive
same,outcome,[15],inactive
same,outcome,[16],inactive
same,AC50,[17],0.168 µM (active)
same,outcome,[18],inactive
